# Screens from PubChem.
# Pol kappa inh-1 – inhibitors of human DNA polymerase kappa | Q9UBT6 | purified Pol kappa, fluorescent DNA synthesis assay, 10 min | Potency, µM (top dose mostly 107 µM), for inactives: at the highest dose activity, negative = inhibition, most hits filed as inhibitors | actives 0.53% (n = 400,000) | AID 588579; note: potency is the fitted concentration of half-maximal effect; % is set by controls: 0 for no effect and ±100 for the full control effect
#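 Here, compound and 10 nM enzyme are combined for 15 min at room temperature; adding 50 nM substrate (final) starts DNA synthesis, tracked by fluorescence at 0 and 10 min against buffer-only wells.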
# POLB inh – DNA polymerase beta (human) inhibition | P06746 | Pol beta primer extension/strand displacement, fluorescence kinetic | Potency, µM (doses to about 114 µM), without a hit: at the top dose activity change, negative = inhibition, actives largely listed as inhibitors | actives 1.3% (n = 340,000) | AID 485314; note: potency is the fitted concentration of half-maximal effect; % is set by controls: 0 for no effect and ±100 for the full control effect
#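 Kinetic readout of DNA synthesis with strand displacement by Pol beta. Compound and 10 nM enzyme sit 15 min at room temperature; 50 nM substrate starts the reaction, read immediately and at 10 min.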
# APE1 inh – blocks human APE1 abasic DNA cleavage; recombinant APE1, TAMRA/BHQ-2 abasic DNA cleavage fluorescence; Potency, µM (top dose mostly 65.8 µM), without a hit: at the top dose activity change, negative = inhibition, most hits filed as inhibitors; actives 0.35% (n = 350,000); AID 2517;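 note: potency is the fitted concentration of half-maximal effect; plate controls were vehicle for no effect and reference inhibitor for full effect; nearly all actives have a fitted effect of over 55% in size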
#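 Compound pre-exposure to 0.75 nM APE1, 15 min at ambient temperature. Reaction initiated with 50 nM TAMRA/BHQ-2 THF substrate, read immediately in kinetic mode, 525 nm excitation, 598 nm emission.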
# L3MBTL1 block – blocks human L3MBTL1; Q9Y468; AlphaScreen L3MBTL1–H3K9me1 peptide binding; Potency, µM (highest dose often 57.1 µM), inactives show at the top dose activity, negative = inhibition, hits mostly inhibitors; actives 0.66% (n = 230,000); note: potency is the fitted concentration of half-maximal effect; % is set by controls: 0 for no effect and ±100 for the full control effect; nearly all actives have a fitted effect of over 60% in size
# Target sequence (Q9Y468 whole entry, looked up): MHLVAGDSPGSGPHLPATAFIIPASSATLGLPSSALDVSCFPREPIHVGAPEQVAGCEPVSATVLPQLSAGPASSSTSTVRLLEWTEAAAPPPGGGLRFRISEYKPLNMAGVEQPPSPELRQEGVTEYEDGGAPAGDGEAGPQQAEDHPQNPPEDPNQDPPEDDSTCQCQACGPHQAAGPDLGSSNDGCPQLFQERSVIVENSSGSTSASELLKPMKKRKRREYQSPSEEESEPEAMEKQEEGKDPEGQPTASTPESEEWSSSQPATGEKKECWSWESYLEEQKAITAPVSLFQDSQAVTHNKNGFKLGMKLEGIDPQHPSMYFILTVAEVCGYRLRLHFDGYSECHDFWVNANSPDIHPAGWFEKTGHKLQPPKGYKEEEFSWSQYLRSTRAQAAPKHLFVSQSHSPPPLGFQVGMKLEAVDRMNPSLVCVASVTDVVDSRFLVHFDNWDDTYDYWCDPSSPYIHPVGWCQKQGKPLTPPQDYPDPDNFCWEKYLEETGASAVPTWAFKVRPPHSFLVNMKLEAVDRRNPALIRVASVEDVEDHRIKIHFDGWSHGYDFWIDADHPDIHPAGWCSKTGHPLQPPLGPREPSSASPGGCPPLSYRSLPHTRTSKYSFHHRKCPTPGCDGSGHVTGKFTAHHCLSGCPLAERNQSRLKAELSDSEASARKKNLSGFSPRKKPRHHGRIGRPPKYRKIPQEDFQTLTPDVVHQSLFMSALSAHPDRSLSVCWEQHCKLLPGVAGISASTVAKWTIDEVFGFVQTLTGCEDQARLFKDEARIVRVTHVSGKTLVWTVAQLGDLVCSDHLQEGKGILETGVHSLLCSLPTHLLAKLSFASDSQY
#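 Read-out is AlphaScreen signal from streptavidin donor and nickel chelate acceptor beads (10 ug/mL final each) bridging L3MBTL1 (50 nM) and biotinylated K9-monomethylated H3(1-15) peptide (75 nM), after 30 min compound exposure at room temperature.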
# Pol iota inh – DNA polymerase iota (human) inhibition; Q9UNA4; Pol iota fluorescent replication assay, 10 min; Potency, µM (top dose mostly 115 µM), without a hit: at the highest dose activity, negative = inhibition, hits mostly inhibitors; actives 1% (n = 390,000); AID 588590; note: potency is the fitted concentration of half-maximal effect
#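 Fluorescent replication assay read twice, at 0 min and 10 min after adding 50 nM (final) substrate. Enzyme (10 nM) and compounds were first incubated 15 min at room temperature; enzyme-free buffer wells were negative controls.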
# Pol eta inh-1 – inhibitors of human DNA polymerase eta; Q9Y253; recombinant Pol eta, fluorescent DNA replication assay; Potency, µM (highest dose often 114 µM), for the others: at the highest dose activity change, negative = inhibition, hits mostly inhibitors; actives 1.2% (n = 390,000); AID 588591; note: potency is the fitted concentration of half-maximal effect; % is set by controls: 0 for no effect and ±100 for the full control effect
#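 Fluorescent replication assay: 50 nM final substrate added after a 15 min room-temperature compound preincubation with 10 nM enzyme. Signal taken at 0 min and again at 10 min.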
# PGK validate – blocks T. brucei phosphoglycerate kinase; shares compounds with Pol kappa inh-1; AID 686980; Potency, µM (top dose mostly 57.5 µM), for inactives: at the top dose activity change, negative = inhibition, hits mostly inhibitors; actives 79% (n = 500); TbPGK coupled GAPDH assay, Kinase-Glo luminescence; note: potency is the fitted concentration of half-maximal effect; % is set by controls: 0 for no effect and ±100 for the full control effect; nearly all actives have a fitted effect of over 65% in size
# POLI cherry-pick – Confirm cherry-picked inhibitors of human polymerase iota; shares compounds with Pol kappa inh-1; Pol iota primer extension, TAMRA/BHQ fluorescence; Potency, µM, actives largely listed as inhibitors; actives 77% (n = 1,500); note: potency is the fitted concentration of half-maximal effect
# GALK inh confirm – confirmation of human galactokinase (GALK) inhibitors | actives 70% (n = 150) | shares compounds with Pol eta inh-1 | purified GALK, Kinase-Glo ATP depletion luminescence | Potency, µM (series often up to 115 µM), for the others: top-dose activity, negative = inhibition, hits mostly inhibitors | AID 2015
# Redox cycling – generates H2O2 by redox cycling, flagging GALK artifacts | shares compounds with Pol eta inh-1 | Phenol red-HRP H2O2 redox cycling, absorbance 600 nm | Potency, µM (doses to about 115 µM), without a hit: at the top dose activity change, negative = H2O2 signal, actives largely listed as inhibitors | actives 40% (n = 150)
# HEK293 viability – HEK-293 cytotoxicity, GALK inhibitor secondary; actives 10% (n = 170); shares compounds with Pol eta inh-1; AID 2547; Potency, µM (titrated, usually from 46.1 µM), for the others: at the highest dose activity change, negative = cytotoxicity, actives largely listed as inhibitors; HEK-293 viability, ATP luminescence (CellTiter-Glo), 24/48 h; note: potency is the fitted concentration of half-maximal effect; % is set by controls: 0 for no effect and ±100 for the full control effect
# Pol kappa inh-2 – confirmation of human DNA polymerase kappa inhibitors | shares compounds with Pol eta inh-1 | purified Pol-kappa, fluorescent strand-displacement substrate | Potency, µM, most hits filed as inhibitors | actives 76% (n = 920) | AID 720501; note: potency is the fitted concentration of half-maximal effect
# Pol eta inh-2 – Pol eta (human) inhibition, cherry-pick confirmation | Pol eta primer extension, TAMRA/BHQ fluorescence, 10 min | Potency, µM, actives largely listed as inhibitors | shares compounds with Pol eta inh-1 | actives 64% (n = 2,600) | AID 720502; note: potency is the fitted concentration of half-maximal effect
# * marks the source's active call; other numbers are inactive results; ? = inconclusive; . = not tested or not shown; [ ] = another dose, or the depositor's remark. This is a sample that favours compounds with a hit; in the whole collection about 2.5% have one here. Calls come from the whole dose curve; as a rule, active = well fitted curve in the direction sought with a large enough effect; inconclusive = small, poorly fitted or top-dose-only effect, or another doubt; inactive = no such curve, though single readings can be large; an effect the other way counts as inactive or inconclusive.
SMILES,Pol kappa inh-1,POLB inh,APE1 inh,L3MBTL1 block,Pol iota inh,Pol eta inh-1,POLI cherry-pick,Pol kappa inh-2,Pol eta inh-2,others
Cc1ccnc2nc(C(=O)Nc3nnc(-c4ccc(Cl)cc4)o3)nn12,?,?,5%,.,?,?,42*,.,?,
O=C(Nc1cccc(Oc2ccc(C(=O)O)c(C(=O)O)c2)c1)c1ccc(-c2ccccc2)cc1,89µM*,?,-7%,.,?,22µM*,84*,.,?,PGK validate=15µM*;GALK inh confirm=24µM*;Redox cycling=4%;HEK293 viability=12%
O=C1C=C(NCc2ccccc2)c2ccccc2C1=O,-9%,?,-8%,22µM*,1µM*,5.6µM*,42*,.,85*,GALK inh confirm=21µM*;Redox cycling=17µM*;HEK293 viability=?
[O-][n+]1c2ccccc2[n+]([O-])c2cc(O)ccc21,?,22µM*,19µM*,.,?,18µM*,?,?,?,PGK validate=33µM*
CN(C)CCNc1nccc(N2CCN(C)CC2)n1,0%,.,.,.,-4%,.,.,.,.,
C/C(=N\NC(=O)c1cc(-c2cccc([N+](=O)[O-])c2)n[nH]1)c1ccccc1O,-32%,11µM*,-2%,?,-11%,8.9µM*,47*,84*,.,
CC(/C=C/c1ccc(N(C)C)cc1)=N\N=C(/N)SC1CC(=O)N(c2ccc(C(=O)O)cc2)C1=O (stereo not drawn),-14%,4%,2%,-7%,15%,45µM*,67*,42*,?,
CCOc1cc(/C=N/Nc2ccc(S(=O)(=O)Nc3ccccc3C(=O)O)cc2[N+](=O)[O-])cc(Cl)c1O,.,.,.,.,.,25µM*,47*,24*,67*,
CCOc1ccc2nc(NC(=O)c3ccoc3C)sc2c1,-4%,-21%,-8%,-3%,?,-16%,.,.,.,PGK validate=6.5µM*
COc1cc(-c2nc(Cn3nnc(C(=O)Nc4ccc(C)cc4C)c3C)c(C)o2)cc(OC)c1OC,1%,1%,.,.,-1%,-1%,.,.,.,
CCOc1ccccc1-n1nnnc1SCC(=O)NC(=O)Cc1ccccc1,-23%,.,5%,9%,16%,-5%,.,.,.,
Cc1ccc(S(=O)(=O)N(CC(=O)Nc2ccc3c(c2)OCO3)c2ccc(C)c(Cl)c2)cc1,-6%,26%,.,.,0%,-24%,.,.,.,
Cc1ccc2nc3sc(C(=O)Nc4ccc(F)cc4)cc3cc2c1,-2%[60.1 µM],2.5µM*,?,-2%,?,-11%,75*,.,.,
Cn1cccc1CC(=O)N/N=C/C=C/c1ccco1,35µM*,25µM*,6%,25µM*,18µM*,?,67*,38*,?,
CCOc1ccc(NC(=O)CSc2ccc(-c3sc(-c4ccccc4)nc3C)nn2)cc1,-9%,-19%,.,.,1%,-16%,.,.,.,
COc1cccc(C(=O)NN2CC(O)=C(c3nc4ccccc4s3)C2=N)c1,-39%,?,-1%,3%[11.4 µM],?,-11%,.,.,.,
CS(=O)(=O)N1CCN(c2ccc([N+](=O)[O-])c(NCc3ccc(Cl)cc3)c2)CC1,?,?,2%,7%,8.9µM*,?,38*,.,85*,
Cc1ccc(-c2nn3cnnc3s2)cc1NC(=O)c1ccc(-c2cccc(Cl)c2)o1,.,.,.,.,.,.,27*,?,76*,
O=C(N/N=C/c1cc(Cl)cc([N+](=O)[O-])c1O)C1CC1,6%,?,-1%,-21%,?,3%,.,.,.,
Cc1ccc(OCC(=O)c2cc(C)n(Cc3cccs3)c2C)c([N+](=O)[O-])n1,-23%,?,1%,?,95%,-13%,.,.,.,
COCCCn1c(=O)c2sccc2n(Cc2cc(C(=O)OC)ccc2OC)c1=O,-2%,6%,5%,41%,7%,-14%,.,.,.,
COc1ccc(C(=O)Nc2cc(-c3nc4ccccc4s3)ccc2OC)cc1,-5%,29%,.,.,3%,-17%,.,.,.,
O=C1NC(=S)S/C1=C\C=C\c1ccc([N+](=O)[O-])o1,10µM*,?,2.8µM*,.,2.2µM*,2.2µM*,2.7*,4.7*,4.8*,PGK validate=2.6µM*
CCN(CC)C(=O)C1=C(C)N(Cc2ccc(F)cc2)C(=O)C(CC(=O)NCCCN(C)C)C1 (stereo not drawn),.,.,.,.,.,-6%,.,.,.,
O=C(O)C(c1ccccc1)N1C(=O)/C(=C\c2ccc(O)c(O)c2)SC1=S (stereo not drawn),7.1µM*,4µM*,-38%,.,?,3.2µM*,15*,2.7*,4.8*,
COC(=O)c1nc(N2CCN(S(=O)(=O)c3ccc(C)cc3)CC2)c2ccccc2n1,5%,.,.,.,24%,.,.,.,.,
O=C(O)Cc1c[nH]c2cccc(O)c12,22µM*,18µM*,16µM*,5.6µM*,?,8.9µM*,19*,.,7.6*,
COc1ccccc1CNS(=O)(=O)c1c(C)nc2sc(C)cn2c1=O,-1%,-2%,.,.,29%,-16%,.,.,.,
